Assay results reported in PubChem BioAssay AID1566 (Sanford-Burnham Center for Chemical Genomics, 2009).
In all, about 290,000 compounds went through this assay and about 1,800 (0.62%) were called active. Cut-off read from the data, not from the text of the source: active = inhibition above about 50%; inactive = the rest. Shown is part of a subset that was picked to be rich in actives.

Test: inhibition of NOD2-driven NF-kB reporter – cell-based, luminescence, uHTS, HEK293 (AID 1566)
Details: HEK293 NOD2/NF-kB luciferase reporter, at 4 µM, hits give high values

SMILES	inhibition
CN(C)S(=O)(=O)c1ccc(Nc2nc(C3CC3)nc3c2nnn3Cc2ccccc2Cl)cc1	58.7% (active)
O=C(N/N=C/c1cc([N+](=O)[O-])ccc1O)c1ccc(COc2ccc3c(c2)CCC3)o1	50.4% (active)
CCNC(=S)N1CCN(CC(=O)Nc2ccc(OC)cc2)CC1	-3.6% (inactive)
COC(=O)COc1ccc(S(=O)(=O)Nc2cc([N+](=O)[O-])ccc2C)cc1	8.7% (inactive)
COc1ccc(S(=O)(=O)N2CCN(CC(O)COc3ccc(C#N)cc3)CC2)cc1OC (configuration not stated)	1.5% (inactive)
O=C(Nc1cccc(-n2cccn2)c1)C1CCCN(Cc2ccc(C#CCCO)cc2)C1 (configuration not stated)	-17.7% (inactive)
Cc1cc(C)c2c(N)c(C(=O)NN)sc2n1	0.7% (inactive)
Cn1c(N/N=C/c2cc3ccccc3nc2Cl)nc2ccccc21	-51% (inactive)
COCCn1c(C)cc(C2=NNC(=Nc3ccc(Cl)cc3Cl)SC2)c1C	8.7% (inactive)
Cc1ccc(OCC(=O)NCCCNC(=O)c2ccc(C)nc2)cc1	7.3% (inactive)
Cc1cc(C(=O)CSc2nncn2C)c(C)n1-c1ccccc1	-52.4% (inactive)
O=C(Nc1ccc(Cl)cc1)c1ccc2ncsc2c1	-66.3% (inactive)
COc1cccc(NC(=O)NC2CCCCC2C)c1 (configuration not stated)	0.4% (inactive)
CCn1cc([N+](=O)[O-])c(C(=O)Nc2nc(-c3ccc(C)cc3)c(C)s2)n1	3% (inactive)
Cc1ccc(S(=O)(=O)Nc2nnc(C(C)(C)C)s2)cc1	20.9% (inactive)
Cc1cc(/C=c2\sc3nc4ccccc4n3c2=O)c(C)n1-c1ccc(C(=O)O)cc1	-0.4% (inactive)
Cc1ccc(S(=O)(=O)CNC(=O)c2ccccc2)cc1	1.3% (inactive)
CCc1oc2ccccc2c1C(=O)CCN1CCCCC1	3.9% (inactive)
O=C(NCCc1cccc(Cl)c1)c1ccc(OC2CCN(Cc3ccccn3)CC2)cc1	53.1% (active)
Cc1nc(SCC(=O)Nc2ccnc3ccccc23)n[nH]1	17.9% (inactive)
CCCn1c(=O)c(C(=O)Nc2c(C)n(C)n(-c3ccccc3)c2=O)c(O)c2ccccc21	0.6% (inactive)
COCCNC(=S)N1CCN(c2nc(-c3ccc(Cl)cc3)cs2)CC1	35.9% (inactive)
O=C(O)CCC(=O)N1N=C(c2ccco2)CC1c1cccs1 (configuration not stated)	12.1% (inactive)
COc1ccc(/C=N\Nc2ncc(F)c(N3CCOCC3)n2)cc1OC	3.5% (inactive)

SMILES	inhibition
O=S(=O)(Nc1cccc(-c2cn3cccnc3n2)c1)c1ccc(F)cc1	0.9% (inactive)
Cc1cccc(OCC(=O)Nc2nc3ccc([N+](=O)[O-])cc3s2)c1	35% (inactive)
COc1ccccc1NC(=O)c1sc2nc(N3CCOCC3)c3c(c2c1N)CCCC3	50% (active)
CCS(=O)(=O)N1CCN(c2ncnc3sc(C)c(C)c23)CC1	18% (inactive)
CC(C)(C)NC(=O)CSc1nc2scc(-c3ccccc3)c2c(=O)[nH]1	25.9% (inactive)
Nc1ncnc2c1ncn2Cc1ccccc1	6.4% (inactive)
COc1nc(OC)nc(Oc2ccc(Cl)cc2[N+](=O)[O-])n1	10.1% (inactive)
O=C(O)c1c2c(nc3ccccc13)/C(=C/c1ccc(O)cc1)CCC2	11.1% (inactive)
CCc1nc2ccccc2c(C(=O)OCC(=O)Nc2ccc(S(=O)(=O)N3CCOCC3)cc2)c1C	-9% (inactive)
Cc1sc2ncnc(NCC(O)c3ccccc3)c2c1C (configuration not stated)	40.2% (inactive)
CN(C)C1(CNC(=O)C2CCN(S(=O)(=O)c3cc(Cl)ccc3Cl)CC2)CCCCC1	-8.8% (inactive)
Cc1ccc(C(=O)NNC(=O)c2ccc(NC(=O)C(C)(C)C)cc2)cc1	8.3% (inactive)
NC(=O)C1CCN(C(=O)C2CCC(=O)N(C3CCCCCC3)C2)CC1 (configuration not stated)	-3.9% (inactive)
CC1(C)CC(=O)C=C(NCc2cccs2)C1	1.3% (inactive)
CC(=O)/C(=C/c1ccc(N(C)C)cc1)C(=O)c1ccccc1	-7.8% (inactive)
O=C(NCCn1cccn1)c1ccc(OC2CCN(C(=O)C3CC3)CC2)cc1	-27.2% (inactive)
Cc1ccc(-c2cc3c(N=O)c4ccccc4c-3n[nH]2)cc1	70.7% (active)
CCCc1sc(N/N=C/c2ccccn2)nc1-c1ccc(Br)cc1	-44.6% (inactive)
C/C(CC(=O)NCc1ccc(Cl)cc1)=N\NC(=O)c1ccccc1F	4.7% (inactive)
Cc1ncc(CO)c(CNc2ccc(-c3nc4ccccc4[nH]3)cc2)c1O	-99.7% (inactive)
CC(CCc1ccccc1)NC(=O)C(=O)c1c[nH]c2ccccc12 (configuration not stated)	6.1% (inactive)
COc1ccc(N(Cc2cc3cc(OC)ccc3[nH]c2=O)C(=O)c2cccnc2)cc1	29.5% (inactive)
CC1CCCCN1C(=O)c1ccc(C(=O)N2CCCCC2C)cc1 (configuration not stated)	5% (inactive)
